The text below walks through data of PubChem BioAssay AID2284136 (EPA ToxCast).

Activity calls are given as the source filed them. How the source made its calls: active means hit-call score of the fitted dose curve at least 0.9, where 1 is the maximum; inactive means score below 0.9.

In general, AC50 refers to the midpoint of the concentration-response curve, whichever way the signal moves.

In this experiment the target is Tyrosine-protein phosphatase non-receptor type 11 (Homo sapiens) (UniProt Q06124). Briefly: ERF_FR_ENZ_hPTPN11: Eurofins (ERF) Enzymatic Assay for human Phosphatase Receptor (PTPN11/SHP2). How it is done: ERF_FR_ENZ_hPTPN11 is a biochemical, single-readout assay that uses extracted gene-proteins in a cell-free assay. Measurements were taken 0.5 hour after chemical dosing in a 96-well plate. See SHP2 Human Phosphatase Enzymatic Assay, PhosphataseProfiler.ERF_FR_ENZ_hPTPN11 is an assay component calculated from the ERF_FR_ENZ_hPTPN11 assay. It is designed to measure enzyme activity using a type of enzyme reporter as detected by fluorescence intensity with spectrophotometry technology.Data from the assay component ERF_FR_ENZ_hPTPN11 was analyzed at the assay endpoint, ERF_FR_ENZ_hPTPN11, in the positive analysis fitting direction relative to DMSO as the negative control and baseline of activity. Using a type of enzyme reporter, loss-of-signal activity can be used to understand changes in enzymatic activity as they relate to gene PTPN11. To generalize the intended target to other relatable targets, this assay endpoint is annotated to the phosphatase intended target family, where the subfamily is protein tyrosine phosphatase.
Chain of Tyrosine-protein phosphatase non-receptor type 11 (Homo sapiens) (Q06124 whole entry, looked up): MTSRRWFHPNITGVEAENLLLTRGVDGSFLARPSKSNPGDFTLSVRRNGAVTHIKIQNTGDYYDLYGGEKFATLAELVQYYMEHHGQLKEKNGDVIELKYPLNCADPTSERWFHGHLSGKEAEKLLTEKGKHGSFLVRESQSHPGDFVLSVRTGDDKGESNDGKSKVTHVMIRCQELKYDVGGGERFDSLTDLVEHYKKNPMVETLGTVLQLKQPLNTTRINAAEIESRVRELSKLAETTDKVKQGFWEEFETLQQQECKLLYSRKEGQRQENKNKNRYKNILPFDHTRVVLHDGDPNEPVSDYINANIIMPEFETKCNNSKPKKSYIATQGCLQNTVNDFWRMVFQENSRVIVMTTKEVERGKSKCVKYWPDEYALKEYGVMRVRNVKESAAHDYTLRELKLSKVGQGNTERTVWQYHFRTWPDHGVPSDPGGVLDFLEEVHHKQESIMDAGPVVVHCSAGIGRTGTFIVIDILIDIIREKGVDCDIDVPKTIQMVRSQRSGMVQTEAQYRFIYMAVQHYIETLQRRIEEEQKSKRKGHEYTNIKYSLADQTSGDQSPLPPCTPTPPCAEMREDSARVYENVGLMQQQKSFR
Human recombinant phosphatase PTPN11 (SHP-2) expressed in E. coli is used. Test compound and/or vehicle is preincubated with 45 ng/ml enzymeo for 15 minutes at 37 C in modified HEPES buffer pH 7.2. The reaction is initiated by addition of 100 uM DiFMUP for 60 minutes. Determination of the amount of DiFMU formed is read spectrofluorimetrically at 358 nm/450 nm. […]
Regarding `O=C(/C=C/c1ccc(O)cc1)CC(=O)/C=C/c1ccc(O)cc1`, the AC50 is 0.28 nM (active).
